# Screening data from PubChem BioAssay.
# Most compounds without a hit are left out; they make up all but 4% or so of the library.
# Peg3 prom inh-1 – Peg3 promoter-driven luciferase inhibitors, primary screen, cell-based, HeLa, luciferase luminescence; 360,000 compounds, 1.7% hits; inhibition, % at 20 µM; AID 588405, 2011; HeLa PEG-Prom luciferase reporter, overnight;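 active means inhibition of at least 50% at 20 µM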
# TWEAK-Fn14 inh – inhibitors of TWEAK-Fn14 signaling, primary screen, luciferase reporter cells, uHTS; inhibition, % at 10 µM; TWEAK-stimulated Fn14 reporter cells, luciferase luminescence, 8 h; 360,000 compounds, 2% hits; in the data active means inhibition above about 50%
# CF NFkB block – inhibitors of PAF-induced NF-kB signaling, primary screen, cell-based, GFP fluorescence, uHTS; KKLEB NF-kB-GFP reporter, GFP fluorescence overnight; inhibition, % at 5 µM; 360,000 compounds, 0.86% hits; AID 588850, 2011;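 active means at least 50% inhibition at 5 µM, scaled per plate between neutral and stimulator controls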;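 further: PAF is a Pseudomonas aeruginosa culture filtrate used as stimulus; plate controls were PAF-stimulated DMSO wells for no effect and unstimulated DMSO wells for full effect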
# TROY NFkB inh – inhibitors of TROY-driven NF-kB signaling, primary screen, Q293 LMP1-TROYcd cells, NF-kB luciferase, uHTS. Q293 LMP1-TROYcd NF-kB luciferase reporter, 4 h. inhibition, % at 10 µM. 360,000 compounds, 0.98% hits;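 active means compounds whose plate-normalised and pattern-corrected inhibition of the luciferase reporter signal at the single screening dose is 50% or more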
# HIF-2a inh – HIF-2a reporter inhibitors, primary screen, luminescence, 786-0 RCC cells; 786-0 RCC cells HIF-2a reporter, luciferase luminescence, overnight; inhibition, % at 18.8 µM; 360,000 compounds, 0.72% hits; AID 624352, 2012;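 active means inhibition of the luminescence signal of 40% or more relative to plate controls, in a single-dose primary screen at 18.75 µM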
# KKLEB tox – cytotoxicity in KKLEB CF airway cells, primary screen, cytotoxicity control for CF NF-kB inhibitor project, cell-based, uHTS, fluorescence assay plates | KKLEB CF airway cells viability, ATPlite luminescence, overnight; hits give low values; cells stimulated with P. aeruginosa culture filtrate | 360,000 compounds, 0.36% hits | activity change (cytotoxicity), % at 5 µM;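 active means corrected activity change at or below -50% at 5 µM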
# Peg3 prom inh-2 – Peg3 promoter reporter inhibitors, retest, confirmation, cell-based, HeLa, luciferase reporter, single concentration; shares compounds with Peg3 prom inh-1; HeLa PEG-Prom luciferase reporter, luminescence, overnight; inhibition, % at 20 µM; 1,300 compounds, 84% hits;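 active means at 20 µM dose, 40% or more inhibition averaged across four replicates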
# * = called active by the depositor; nt = no result given; ! = repeats disagree.
SMILES,Peg3 prom inh-1,TWEAK-Fn14 inh,CF NFkB block,TROY NFkB inh,HIF-2a inh,KKLEB tox,Peg3 prom inh-2
C/C(=N/NS(=O)(=O)c1ccc(Br)cc1)c1c[nH]c2ccccc12,-17.6,1.0,-2.5,-13.3,5.4,7.2,nt
O=C1N=C(N2CCOCC2)S/C1=C\c1ccc(-c2ccccc2Cl)o1,55.0*,-44.1,-6.2,-27.3,-7.6,3.8,18.0
COc1ccc(/C=C/C(=O)c2ccc3c4c(cccc24)CC3)cc1OC,69.1*,52.3*,28.3,-7.5,-40.5,-27.2,83.8*
Cc1nc2c(-c3ccc(Cl)cc3)c(C)[nH]n2c(=O)c1Cc1ccccc1,59.2*,39.7,15.9,31.7,-22.4,-11.4,67.3*
COc1ccc(N2CCOCC2)c(NC(=O)c2cc3ccccc3o2)c1,24.7,-19.4,23.5,-1.6,-2.3,-12.6,nt
O=C1[C@H](Cc2ccccc2)NCCCC[C@@H](c2ccc(Cl)cc2)N1Cc1ccc(Cl)cc1,76.3*,-7.5,14.8,11.6,8.8,7.4,21.6
Cc1ccccc1NC(=O)Nc1nc(C(N)Cc2ccccc2)cs1 (stereo not drawn),72.7*,-9.9,7.8,17.3,-8.1,-10.8,41.9*
O=C(CCN1C(=O)/C(=C/c2ccccc2)SC1=S)NCCCN1CCOCC1,18.7,12.6,0.0,-17.0,-0.1,-24.5,nt
COc1ccc(C2c3c(ncn(CCCN4CCOCC4)c3=N)Oc3ccc4ccccc4c32)cc1OC (stereo not drawn),69.2*,-18.7,27.0,10.9,9.5,8.0,85.5*
Fc1ccc(-c2nn(-c3ccccc3)cc2CNCc2ccccc2)cc1,61.7*,-1.0,-0.3,-9.8,5.0,-10.5,16.5
CSc1nnc(N(CCC#N)CCC#N)s1,3.4,-5.6,-6.3,-6.1,11.9,6.4,nt
CCOC(=O)C1CCN(c2cc3c(cc2NC(=O)c2ccccc2)n(C)c(=O)n3C)CC1,44.3,7.5,11.9,7.9,8.9,-12.6,nt
Cc1nc2c(ccc3nc(NC(=O)Cc4ccccc4)sc32)s1,-158.9,7.3,15.6,-43.1,-132.7,-22.6,nt
Cn1c(=O)c2c(ncn2CC(=O)OCC(=O)Nc2cccc(Cl)c2)n(C)c1=O,5.2,0.4,-5.0,-0.4,12.6,-9.2,nt
COc1ccc(NS(=O)(=O)c2ccc3ccccc3c2)c2ncccc12,51.0*,8.6,51.1*,4.7,23.9,5.4,51.6*
CN(C)CCCN(C(=O)c1ccc(C(=O)c2ccccc2)cc1)c1nc2cc3c(cc2s1)OCO3,85.9*,-24.0,10.8,9.2,-3.8,-7.4,90.2*
Cc1ccc2oc(-c3cccc(NC(=S)NC(=O)c4cccs4)c3)nc2c1,-229.2,-9.9,5.4,-18.7,-212.7,-13.9,nt
COc1ccccc1-c1cc(C(=O)N2CCCC2)no1,-298.7,15.6,-3.0,-19.6,-187.5,-3.9,nt
CN(C)CCc1cc2c(c3c1ccc1ccccc13)OCO2,93.2*,-12.3,-38.1,-18.6,33.5,-3.4,92.9*
Cc1nn(-c2nc3ccccc3[nH]2)c(=O)c2ccccc12,104.1*,105.4*,-12.5,91.6*,95.4*,-77.9*,98.7*
COC(=O)[C@]12CCCCC=C1N(Cc1ccccc1)C(=O)[C@H](CC(=O)N1CCC(c3ccccc3)CC1)C2,nt,2.3,nt,7.0,4.2,nt,nt
Cc1ccc(OCC(=O)c2cc(C)n(-c3ccccc3)c2C)c([N+](=O)[O-])n1,79.6*,85.0*,21.5,58.5*,84.5*,3.4,79.9*
CCCOc1ccc(-c2nn(-c3ccccc3)cc2/C=C2\SC(N)=NC2=O)cc1C,-7.3,3.8,6.8,-7.8,14.0,12.7,nt
Cc1cc(C)c2c(CC(=O)N3CCCC3)coc2c1,-2.1,-4.0,8.7,10.6,-6.2,4.0,nt
O=C1NC(Cc2ccc(O)cc2)c2nc3ccc(F)cc3c(=O)n2-c2cc3ccccc3cc21 (stereo not drawn),54.1*,24.8,-2.8,16.4,-28.9,-16.7,60.0*
SMILES,Peg3 prom inh-1,TWEAK-Fn14 inh,CF NFkB block,TROY NFkB inh,HIF-2a inh,KKLEB tox,Peg3 prom inh-2
COc1ccc(N(CCCN2C(=O)c3cccc4cccc(c34)C2=O)C(=O)c2cccs2)cc1,52.5*,7.0,-21.7,0.0,9.0,-2.0,42.3*
Cc1cccc(CC(C)NC(=O)c2oc3c(F)cccc3c2C)n1 (stereo not drawn),-13.4,-11.5,6.1,5.8,-33.8,5.0,nt
CC(C)CC(NS(=O)(=O)OCC(Cl)(Cl)Cl)c1ccccc1 (stereo not drawn),56.5*,0.4,13.8,-11.0,29.1,14.0,44.8*
O=C1CCCCCN1C(=O)c1ccccc1,5.4,10.5,9.7,5.8,-1.7,-4.4,nt
COc1cc(NC(=O)Nc2nc(C(N)CCc3ccccc3)cs2)cc(OC)c1OC (stereo not drawn),73.9*,39.1,-21.6,39.0,-21.7,5.7,82.6*
O=C(Nc1nc2cc3c(cc2s1)OCCO3)c1ccco1,66.4*,100.2*,-1.4,81.6*,71.3*,-37.0,61.7*
COc1ccc(CN2C(=NC(=O)CCc3ccccc3)SC3CS(=O)(=O)CC32)cc1 (stereo not drawn),34.6,2.2,-9.5,-0.2,9.0,11.0,nt
CC(=O)c1cccc(NC(=O)c2cccc3c(-c4cccnc4)coc23)c1,66.2*,58.0*,-34.4,33.6,-62.2,-0.5,60.6*
O=C(Nc1c2c(nn1-c1cccc(Cl)c1)CS(=O)(=O)C2)C1CC1,-0.3,-0.7,15.9,3.8,12.3,-14.5,nt
O=C(Nc1ccc([N+](=O)[O-])cc1)Nc1ccc2c(c1)OCCO2,-234.8,18.5,-34.8,4.1,-287.6,6.2,nt
CS(=O)(=O)c1ccc(Nc2nc(C(N)Cc3ccc(C(F)(F)F)cc3)cs2)cc1 (stereo not drawn),26.9,9.2,37.8,11.0,7.5,-17.0,nt
O=C1/C(=C/c2ccc(Cl)cc2)SC(=S)N1CCC(=O)N1CCCCC1CCO (stereo not drawn),38.9,12.9,18.7,20.4,4.1,-11.9,nt
NC(c1csc(Nc2nncc3ccccc23)n1)c1ccccc1Cl (stereo not drawn),14.6,3.0,12.5,-11.6,5.8,-17.5,nt
Cc1cccc2c1-c1sc(C(=O)NCCCN3CCCC(C)C3)cc1CO2 (stereo not drawn),76.5*,-37.6,8.9,-80.7,-9.8,-14.0,98.8*
O=C(N1CCN(c2ccccc2F)CC1)C12CC3CC(CC(C3)C1)C2,10.2,7.4,8.6,-2.6,27.1,1.0,nt
